Assay [1] in a line: qHTS of pediatric cancer cell lines to identify multiple opportunities for drug repurposing: Confirmatory screen for NB1643 cells (AID 1347109). Further: nearly all actives have a fitted effect of over 45% in size. A digest of the protocol: (§1)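 Cells (500-1,000/well) rested 5 h, then received compounds for 48 h; metabolically active cells were measured by CellTiter-Glo luminescence. Final concentrations spanned up to 46 µM (MIPE, 11-point) or 0.59 nM-46 µM (NPC, 8-point) in primary screens, 11-point in follow-ups.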

Assay [2] can be described thus: qHTS of pediatric cancer cell lines to identify multiple opportunities for drug repurposing: Confirmatory screen for A673 cells (AID 1347110).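 Further: cells exposed to compound for 48 h before the viability read; nearly all actives have a fitted effect of over 65% in size.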 In outline: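 Forty-eight-hour viability assay. Follow-up compounds ran at 11-point dilutions; positive control bortezomib at 2.3 uM final, neutral control DMSO.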
A short description of assay [3]: qHTS of pediatric cancer cell lines to identify multiple opportunities for drug repurposing: Confirmatory screen for SK-N-MC cells (AID 1347111).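 Further: cells exposed to compound for 48 h before the readout; nearly all actives have a fitted effect of over 70% in size.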 In outline:
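Seed 500-1,000 cells/well; rest 5 h at 37 degrees C. Pin-transfer compounds, 11-point titration. Incubate 48 h. Add CellTiter-Glo, 15 min RT, read luminescence.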
For orientation: In qHTS, concentration-response curves come from the screen itself.

Assay [4] is described as follows: qHTS of pediatric cancer cell lines to identify multiple opportunities for drug repurposing: Confirmatory screen for BT-12 cells (AID 1347112).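 Further: viability read after 48 h of compound exposure; nearly all actives have a fitted effect of over 55% in size.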 In outline: as §1
Assay [5] in a line: qHTS of pediatric cancer cell lines to identify multiple opportunities for drug repurposing: Confirmatory screen for NB-EBc1 cells (AID 1347115).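 Further: cells exposed to compound for 48 h before the viability read; nearly all actives have a fitted effect of over 45% in size.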 In outline:
as §1

Assay [6] can be described thus: qHTS of pediatric cancer cell lines to identify multiple opportunities for drug repurposing: Confirmatory screen for BT-37 cells (AID 1347117).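 Further: viability measured after 48 h of compound exposure; nearly all actives have a fitted effect of over 55% in size.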 A digest of the protocol:
as §1

Assay [7] in a line: qHTS of pediatric cancer cell lines to identify multiple opportunities for drug repurposing: Confirmatory screen for TC32 cells (AID 1347118).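 Further: cells exposed to compound for 48 h before the read; nearly all actives have a fitted effect of over 65% in size.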 A digest of the protocol:
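qHTS, TC32, 48 h drug treatment, CellTiter-Glo luminescence as a proxy for metabolically active cells; primary top concentration 46 µM (MIPE 11-pt, NPC 8-pt); confirmatory 11-pt.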

A short description of assay [8]: qHTS of pediatric cancer cell lines to identify multiple opportunities for drug repurposing: Confirmatory screen for MG 63 (6-TG R) cells (AID 1347119). Further: nearly all actives have a fitted effect of over 55% in size. A digest of the protocol: as §1
Assay [9] is described as follows: qHTS of pediatric cancer cell lines to identify multiple opportunities for drug repurposing: Confirmatory screen for control Hh wild type fibroblast cells (AID 1347121). Further: nearly all actives have a fitted effect of over 70% in size. In outline: as §1
A short description of assay [10]: qHTS of pediatric cancer cell lines to identify multiple opportunities for drug repurposing: Confirmatory screen for U-2 OS cells (AID 1347122). Further: nearly all actives have a fitted effect of over 65% in size. In outline: as §1
Assay [11] in a line: qHTS of pediatric cancer cell lines to identify multiple opportunities for drug repurposing: Confirmatory screen for Rh41 cells (AID 1347123).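 Further: 48 h compound exposure; nearly all actives have a fitted effect of over 60% in size.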 In outline: as §1
The nature of assay [12]: qHTS of pediatric cancer cell lines to identify multiple opportunities for drug repurposing: Confirmatory screen for RD cells (AID 1347124).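 Further: cells exposed to compound for 48 h before viability readout; nearly all actives have a fitted effect of over 65% in size.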 In outline:
as §1

A short description of assay [13]: qHTS of pediatric cancer cell lines to identify multiple opportunities for drug repurposing: Confirmatory screen for Rh18 cells (AID 1347125). Further: nearly all actives have a fitted effect of over 55% in size. A digest of the protocol:
as §1

A short description of assay [14]: qHTS of pediatric cancer cell lines to identify multiple opportunities for drug repurposing: Confirmatory screen for Rh30 cells (AID 1347126). Further: nearly all actives have a fitted effect of over 55% in size. In outline:
as §1

Assay [15] in a line: qHTS of pediatric cancer cell lines to identify multiple opportunities for drug repurposing: Confirmatory screen for Saos-2 cells (AID 1347127). Further: nearly all actives have a fitted effect of over 60% in size. In outline: as §1
Assay [16] in a line: qHTS of pediatric cancer cell lines to identify multiple opportunities for drug repurposing: Confirmatory screen for OHS-50 cells (AID 1347128). A digest of the protocol: as §1
Assay [17] is described as follows: qHTS of pediatric cancer cell lines to identify multiple opportunities for drug repurposing: Confirmatory screen for SK-N-SH cells (AID 1347129).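 Further: cells exposed to compound for 48 h before viability read; nearly all actives have a fitted effect of over 60% in size.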 A digest of the protocol:
as §1

Structures are written as SMILES. Inconclusive results are not listed. Unmarked numbers belong to inactive results. Calls of active or inactive are those of the source. The call rests on the fitted dose curve; in most records, active means well fitted curve in the direction sought with a large enough effect; inconclusive means small, poorly fitted or top-dose-only effect, or another doubt; inactive means no such curve, though single readings can be large; an effect the other way counts as inactive or inconclusive.
Potency means the concentration at half of the fitted maximal effect.

Take `COC(=O)[C@H](c1ccccc1Cl)N1CCc2sccc2C1`: the Potency entry in assay [1], in assay [2], in assay [3], in assay [4], in [5] and in assay [6] was “inactive” in each case. For the same molecule, the Potency entry in assay [7], in assay [8], in assay [9], in assay [10], in assay [11] and in [12] was “inactive” in each case. The Potency entry in [13], in [14], in assay [15], in [16] and in assay [17] was “inactive” throughout.
On to `CC(C)(C)c1[nH]cnc1C=c1[nH]c(=O)c(=Cc2ccccc2)[nH]c1=O`, for which the Potency is 11.4 nM (active) in assay [1]; 32 nM (active) in [2]; 10.1 nM (active) in [3]; 202 nM (active) in [4]; 18 nM (active) in assay [5]; 14.3 nM (active) in assay [6]. The Potency in [7] was 10.1 nM (active); in assay [11], 22.7 nM (active); in assay [12] it was 18 nM (active); in assay [13] it was 16 nM (active); in [14], 20.2 nM (active).
`CC1(C)OC2CC3C4CC(F)C5=CC(=O)C=CC5(C)C4C(O)CC3(C)[C@]2(C(=O)CO)O1` (stereo partly specified): the Potency result in assay [1], in assay [2], in assay [3], in assay [4], in [5] and in [6] was “inactive” in each case. Further, the Potency result in assay [7], in assay [8], in assay [9], in assay [10], in [12] and in assay [13] was “inactive” throughout. The Potency entry in assay [14], in assay [15], in assay [16] and in assay [17] was “inactive” throughout.
Regarding `Cc1ccc(S(=O)(=O)Nc2nc3ccccc3nc2Nc2ccc3nsnc3c2)cc1`, the Potency in assay [1] is 9100 nM (active); in assay [3] it was 256 nM (active); in assay [6] it was 1290 nM (active); in assay [7], 229 nM (active); in assay [8], 16200 nM (active). For the same molecule, the Potency entry in assay [2], in assay [4], in [5], in assay [9], in [13] and in [17] was “inactive” each time.
Consider `NC(N)=Nc1nc(CSCCC(N)=NS(N)(=O)=O)cs1`, for which the Potency result in [1], in [2], in assay [3], in [4], in assay [5] and in assay [6] was “inactive” throughout. The Potency result in [7], in assay [8], in assay [9], in assay [10], in [11] and in [12] was “inactive” each time. Besides, the Potency result in assay [13], in assay [14], in assay [15], in assay [16] and in assay [17] was “inactive” each time.
As to `C[C@@]1(C(=O)Nc2ccc(F)nc2)CCCN1c1nc(Nc2cc(C3CC3)[nH]n2)c2cccn2n1`, the Potency is 293 nM (active) in [1]; 465 nM (active) in [2]; 1470 nM (active) in assay [5]; 2930 nM (active) in assay [6]; 233 nM (active) in assay [7]; 104 nM (active) in assay [8]. The Potency in assay [9] was 14700 nM (active); in assay [10], 1650 nM (active); in assay [11], 208 nM (active); in assay [13], 7370 nM (active); in [15], 1850 nM (active); in assay [16], 5220 nM (active). Further, the Potency in [17] is 1660 nM (active).
Take `C[C@@]1(c2cc(-c3cncnc3)c(F)cc2F)CCSC(N)=N1`: the Potency was 20800 nM (active) in [1]; 7370 nM (active) in [3]; 11700 nM (active) in assay [6]; 8270 nM (active) in [7]; 9270 nM (active) in assay [8]; 7370 nM (active) in assay [11]. In addition, the Potency result in [2], in [9], in assay [13] and in assay [14] was “inactive” in each case.
Consider `CN(C)CC[C@H](CSc1ccccc1)Nc1ccc(S(=O)(=O)NC(=O)c2ccc(N3CCN(Cc4ccccc4-c4ccc(Cl)cc4)CC3)cc2)cc1[N+](=O)[O-]`, for which the Potency in [1] is 414 nM (active); in assay [2], 14700 nM (active); in assay [3], 3690 nM (active); in [5], 8270 nM (active); in assay [7], 20800 nM (active); in assay [8], 1470 nM (active). Also, the Potency was 737 nM (active) in assay [10], 4650 nM (active) in assay [11], 1310 nM (active) in assay [13] and 5850 nM (active) in assay [15]. The Potency result in assay [4] and in [9] was “inactive” throughout.
`CC1C(=O)OC2C(O)C34C5CC(C(C)(C)C)C36C(OC(=O)C6O)OC4(C(=O)O5)C12O` (stereo unspecified): the Potency entry in [1], in assay [3], in assay [4], in assay [5], in assay [6] and in [7] was “inactive” throughout. Besides, the Potency result in [8], in assay [9], in assay [10], in assay [11], in [12] and in [13] was “inactive” each time. In addition, the Potency result in assay [15], in assay [16] and in assay [17] was “inactive” in each case. Moreover, the Potency in [2] is 18500 nM (active).
Regarding `Cc1cnc(-c2cc(N3CCN(C(=O)CCS(C)(=O)=O)CC3)ncc2Cl)c(C)c1`, the Potency entry in assay [1], in assay [2], in assay [3], in assay [4], in assay [5] and in assay [7] was “inactive” each time. For the same molecule, the Potency result in assay [8], in assay [9], in assay [10], in [12], in assay [13] and in [14] was “inactive” in each case. Also, the Potency entry in assay [15], in [16] and in assay [17] was “inactive” each time. Also, the Potency in assay [6] was 29300 nM (active).
Regarding `CN[C@@H]1CN(c2ccc3c(=O)c(C(=O)O)cn(-c4nccs4)c3n2)C[C@@H]1OC`, the Potency was 1820 nM (active) in assay [1]; 1290 nM (active) in assay [2]; 1440 nM (active) in assay [3]; 9100 nM (active) in assay [4]; 811 nM (active) in assay [5]; 2570 nM (active) in assay [6]. Moreover, the Potency was 1150 nM (active) in assay [7]; 14400 nM (active) in [12]; 14400 nM (active) in [13]; 6440 nM (active) in assay [16]; 7240 nM (active) in assay [17]. In addition, the Potency entry in [15] is “inactive”.

Source of the values: PubChem BioAssay (NCATS).
